SMILES strings stand for the structures. Hit rate of the full screen: of about 1,200 compounds, about 950 (79%) were called active.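 How the source made its calls: active means signal rises and fitted curve reaches 40% activity at or below the top valid tested dose, in every replicate test; inconclusive means replicate tests give mixed calls; inactive means the rest, including activity in the opposite direction.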 So high a share suggests a set chosen from earlier hits. A selection follows. Measured potencies and affinities stand elsewhere.

The nature of the assay: Bmi1-luciferase reporter activators in mESC, dose response, esBAF inhibitor project, mouse embryonic stem cells, cherry-pick (AID 651717).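 Further: luciferase knocked into Bmi1 locus with EF-1a renilla as cell number control; rising ratio signals esBAF inhibition which derepresses Bmi1.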 Particulars: firefly/renilla ratio, 24 h, active compounds read high; at 35 µM unless noted. On the technique in general: A reporter such as luciferase makes a cellular process visible.
In the case of `O=C(CCCc1ccccc1)Nc1ccccc1C(F)(F)F`, the max activity is 21.6% (inactive).
In the case of `C[C@@H]1CN([C@@H](C)CO)C(=O)c2cc(NC(=O)Nc3ccc4c(c3)OCO4)ccc2O[C@@H](C)CCCCO[C@H]1CN(C)C(=O)Nc1ccccc1`, the max activity is 33.3% (inactive).
As to `C[C@@H]1CCCCO[C@H](CN(C)C(=O)Nc2ccc(F)cc2)[C@H](C)CN([C@@H](C)CO)C(=O)c2cc(NC(=O)Nc3ccc4c(c3)OCO4)ccc2O1`, the max activity is 7.08% [at 1 µM] (inactive).
Regarding `O=S(=O)(c1cccs1)N1CN(Cc2ccc(Cl)cc2)c2nc3ccccc3nc21`, the max activity was -33.7% (inactive).
As to `COc1ccc(-c2nn(-c3ccccc3)cc2/C=C(\CC(=O)O)c2nc3ccccc3s2)cc1OC`, the max activity is 26.9% (inactive).
For the compound `C[C@@H]1CCCCO[C@@H](CN(C)S(=O)(=O)c2cn(C)cn2)[C@H](C)CN([C@H](C)CO)C(=O)c2cc(NC(=O)Nc3ccc4c(c3)OCO4)ccc2O1`, the max activity was -9.02% [at 2.1 µM] (inactive).
Take `CN(c1ccc(O)cc1)S(=O)(=O)c1ccc2ccccc2c1`: the max activity is 14.3% [at 8 µM] (inactive).
Turning to `CCCN(Cc1ccc(C)cc1)C(=O)c1ccc(CNS(=O)(=O)c2ccc(C(C)=O)cc2)cc1`, the max activity is 33.1% [at 16 µM] (inactive).
The figure for `COc1cccc(CN(C(=O)c2cc3ccccc3oc2=O)C2CC2)c1` is 35% [at 8 µM] (inactive); for `O=C1NC[C@H](c2ccccc2)OC(=O)[C@@H](Cc2ccc(F)cc2)C/C=C\C[C@H]1CC(=O)N(CCO)Cc1ccccc1` it is 25.5% (inactive); for `COC(=O)c1ccc2c(=O)n(CC3CCCO3)c(SCC(=O)Nc3ccccc3Cl)nc2c1` (stereo not drawn) it is 24.8% [at 8 µM] (inactive).
As to `C[C@@H]1CCCCO[C@@H](CN(C)C(=O)Nc2cccc3ccccc23)[C@H](C)CN([C@H](C)CO)C(=O)c2cc(NC(=O)C3CCCCC3)ccc2O1`, the max activity is 28.2% [at 16 µM] (inactive).
The figure for `COc1ccc(CNC(=O)N(C)C[C@@H]2OCc3ccccc3-c3c(n(C)c4ccccc34)C(=O)N([C@H](C)CO)C[C@@H]2C)cc1` is -26.4% [at 30 µM] (inactive).
`COc1ccc(-c2cc(C(=O)N3CCCCCC3)no2)cc1OC`: the max activity was 32.3% (inactive).
As for `CS(=O)(=O)NN1C(=O)c2ccccc2NC1c1cc2ccccc2nc1Cl` (stereo not drawn), the max activity was 18.4% (inactive).
With `COc1ccc(C(=O)O/N=C(\N)c2ccc(OC)c(OC)c2)c(OC)c1` the figure was 34.8% (inactive); with `O=C(NCC[C@@H]1CC[C@H](NC(=O)Nc2cc(F)ccc2F)[C@H](CO)O1)Nc1ccc(Cl)cc1`, 29.7% (inactive); with `O=C(NCC[C@@H]1CC[C@@H](NC(=O)Nc2cc(F)ccc2F)[C@H](CO)O1)Nc1ccc(Cl)cc1`, -11.9% [at 16 µM] (inactive).

The values are drawn from PubChem BioAssay AID651717 (Broad Institute, 2012).
